Test results from PubChem BioAssay (NCI).
The panel holds about 83,000 compounds, 20% with a hit somewhere; the sample as a whole holds those more often.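 Plates (96-well) were seeded with cells, treated with compound at one concentration, and incubated for 48 hours before percent growth was determined.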 Values without a mark were called inactive. The source made the active and inactive calls. How the source made its calls: active means growth percent below 10; inactive means the rest.

These compounds were tested on OVCAR-4 ovarian (assay: NCI-60 one-dose screen, 48 h (100 = growth as untreated, 0 = no growth, -100 = all killed)). Details: 10 µM unless noted.

Q: For `C=C1C(=O)O[C@H]2[C@H]1CC/C(COC(=O)/C=C\C(=O)O)=C\CC[C@@]1(C)O[C@@H]21`, which growth is on record?
A: 113%

Q: How did the growth turn out when `CCCCC1CCc2cccc3c(SCC(=O)N(C)c4ccc(Cl)cc4)cc[n+]1c23` (centres undefined) was run?
A: 107%

Q: For `O=C(c1nc2ccccc2[nH]1)C1C(c2cccc([N+](=O)[O-])c2)C2CC3CCCCC3N2[C@@]12C(=O)Nc1cc(Cl)ccc12` (some centres undefined), which growth is on record?
A: 27.5%

Q: Which growth does the source give for `O=C1/C(=C/c2ccc(O)cc2)COc2ccc(O)cc21` here?
A: 102%

Q: How did the growth turn out when `O=C1/C(=C/c2ccc(O)cc2)COc2ccc(O)c(O)c21` was run?
A: 43.7%

Q: `COc1cc2nc(NC3CCCC3)nc(NC3CCN(C(C)C)CC3)c2cc1OC` was tested. Which growth did it give?
A: 69%

Q: For `Cc1ccccc1CNC(=O)C1CN(c2ccc(Cl)cc2)N(c2ccc(Cl)cc2)C1=O` (centres undefined), which growth is on record?
A: 84.1%

Q: Which growth does the source give for `COc1cc(C2CC(c3ccc(Nc4nc(NCCO)nc(N5CCOCC5)n4)cc3)=NN2c2cc(Cl)cc(Cl)c2)cc(OC)c1OC` (centres undefined) here?
A: 57.2%

Q: Which growth does the source give for `O=C(c1nc2ccccc2[nH]1)C1C(c2ccc([N+](=O)[O-])cc2)C2CC3CCCCC3N2[C@@]12C(=O)Nc1cc(Cl)ccc12` (some centres undefined) here?
A: 20.6%

Q: Which growth does the source give for `O=C(Cn1cc(COc2ncnc3c2cnn3-c2ccccc2)nn1)Nc1cccc2ccccc12` here?
A: 76.9%

Q: With `CN1C(=O)N(C)C2Nn3c(s/c(=C\c4ccc(Cl)cc4Cl)c3=O)=NC21` (centres undefined) as the compound, how does the growth read?
A: 67.6%

Q: With `O=Cc1cc2ccccc2nc1Nc1nccs1` as the compound, how does the growth read?
A: 75.8%

Q: `O=C1/C(=C/c2cccc(O)c2)COc2ccc(O)cc21` was tested. Which growth did it give?
A: 98.1%

Q: How did the growth turn out when `COc1cc2nc(NC3CCC3)nc(NC3CCN(C(C)C)CC3)c2cc1OC` was run?
A: 62.5%

Q: For `O=C(c1nc2ccccc2[nH]1)C1[C@@H](c2cccc(O)c2)C2CC3CCCCC3N2[C@@]12C(=O)Nc1cc(Cl)ccc12` (some centres undefined), which growth is on record?
A: 34.4%

Q: `CCN1C(=O)N(c2ccccc2)C2NN=c3s/c(=C4\C(=O)N(C(C)C)c5ccccc54)c(=O)n3C21` (centres undefined) was tested. Which growth did it give?
A: 45.8%

Q: `Cc1sc2ncn(CC(=O)Nc3ccc(S(N)(=O)=O)cc3)c(=O)c2c1C` was tested. Which growth did it give?
A: 108%

Q: Which growth does the source give for `COC(=O)c1c2c(c(C)[n+]([O-])c1C)C(=O)C(NCc1ccc(F)c(F)c1)=CC2=O` here?
A: -93.4% (active)

Q: `CNCCNc1nc2ccccc2c2c(=O)c3cccc(OC)c3sc12` was tested. Which growth did it give?
A: 22.8%

Q: For `CNCCNc1nc2ccccc2c2c(=O)c3cccc(C)c3sc12`, which growth is on record?
A: 29.4%

Q: Which growth does the source give for `COc1cc(/C=C2\Oc3cc(OCCCN4CCCC4)ccc3C2=O)cc(OC)c1` here?
A: 75.2%

Q: For `COC(=O)[C@H](NC(=O)C1(C)CCC[C@]2(C)[C@H]3C[C@H]4C(C(C)C)=C[C@]3(CC[C@@H]12)[C@@H]1C(=O)CCC(=O)[C@@H]14)C(C)C` (some centres undefined), which growth is on record?
A: 94.5%

Q: Which growth does the source give for `COc1cc(/C=C2\CN(C)C/C(=C\c3cc(CN4CCCCC4)c(O)c(OC)c3)C2=O)cc(CN2CCCCC2)c1O` here?
A: 38.6%

Q: For `O=S(=O)(Nc1ncccn1)c1ccc(NC2Nc3nc4ccccc4nc3S2)cc1` (centres undefined), which growth is on record?
A: 102%

Q: `O=C1CCC(N2C(=O)c3cccc(NCCCCCCOc4ccc(Nc5nccc(Nc6ccccc6)n5)cc4)c3C2=O)C(=O)N1` (centres undefined) was tested. Which growth did it give?
A: 64.6%

Q: For `Cc1c(-c2csc(-n3nc(C(F)(F)F)cc3C(F)(F)F)n2)no[n+]1[O-]`, which growth is on record?
A: 87.4%

Q: `O=C(NCc1ccccc1)C1CN(c2ccc(Cl)cc2)N(c2ccc(Cl)cc2)C1=O` (centres undefined) was tested. Which growth did it give?
A: 88.3%

Q: How did the growth turn out when `c1ccc2c(c1)oc1cc3sccc3nc12` was run?
A: 102%

Q: `CCCCC1COc2cccc3c2N1C=C/C3=C\C(=O)N(C)c1ccccc1` (centres undefined) was tested. Which growth did it give?
A: 50.7%

Q: Which growth does the source give for `COc1cc(/C=C/C(=O)c2ccc(Nc3nc(NCCO)nc(N4CCOCC4)n3)cc2)cc(OC)c1OC` here?
A: 23.9%

Q: For `Cc1cccc2c(=O)c3c(sc12)c(NCCCNCCO)nc1ccccc13`, which growth is on record?
A: 54.3%

Q: `COc1cc(/C=C2\CN(C)C/C(=C\c3cc(CN4CCCC4)c(O)c(OC)c3)C2=O)cc(CN2CCCC2)c1O` was tested. Which growth did it give?
A: 65.8%

Q: Which growth does the source give for `O=C(/C=C/c1ccc(C(F)(F)F)cc1)c1ccc(Nc2nc(NCCO)nc(N3CCOCC3)n2)cc1` here?
A: 22.8%

Q: `NCCOc1ccccc1/C=C1\c2ccccc2-c2ccc([N+](=O)[O-])cc21` was tested. Which growth did it give?
A: 30.3%

Q: Which growth does the source give for `O=C(/C=C/c1ccc(F)cc1)c1ccc(Nc2nc(NCCO)nc(Nc3ccc(Cl)cc3)n2)cc1` here?
A: 78.6%

Q: For `O=c1oc2ccc(Br)cc2c(=O)n1-c1ccc(Br)cc1F`, which growth is on record?
A: 10.4%

Q: How did the growth turn out when `NCCNc1nc2ccccc2c2c(=O)c3cc(F)cc(Cl)c3sc12` was run?
A: -73.4% (active)

Q: How did the growth turn out when `CCCN1CCN(c2ccc3nc(-c4ccc5nc(-c6cc(OC)ccc6OC)[nH]c5c4)[nH]c3c2)CC1` was run?
A: 81.1%

Q: `Cc1ccc(C2CC(c3ccc(Nc4nc(NCCO)nc(Nc5ccc(Cl)cc5)n4)cc3)=NN2c2cc(Cl)cc(Cl)c2)cc1` (centres undefined) was tested. Which growth did it give?
A: 102%
